Laboratory results: PubChem BioAssay
The source made the active and inactive calls.

Legend:
[1] = system: PRMT1 (protein arginine N-methyltransferase 1); experiment: PRMT1 binders on small-molecule microarrays, primary screen, biochemical, small-molecule microarray, 635 nm fluorescence (AID 1088); conditions: small-molecule microarray binding, higher = more signal;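 note: binding of Prmt1 protein to compounds spotted on small-molecule microarray slides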
[2] = yeast growth modulation, basal conditions, primary screen, YJM789 clinical isolate, OD600, 24 h (AID 1089);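 note: growth of clinical yeast isolate S. cerevisiae YJM 789 seeded 1000 cells per well; test concentration not given here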; conditions: S. cerevisiae YJM789 growth, higher = more signal, called active from +8 up or from −8 down
[3] = fission yeast growth modulation, primary screen, strain 972, OD600, 24 h, no modulator (AID 1090);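 note: basal condition with compound alone and no growth modifier present; test concentration not given here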; conditions: S. pombe 972 growth, higher = more signal, called active from +8 up or from −8 down
[4] = S. cerevisiae growth modulation with rapamycin, primary screen, strain BY4716, OD600, 96 h (AID 1091); conditions: higher = more signal, called active from +8 up or from −8 down; note: test concentration not given here
[5] = target: Torsin-1A-interacting protein 2 (Homo sapiens) (UniProt Q8NFQ8); experiment: LULL1 binders on small-molecule microarray, primary screen, cell lysate, human LULL1 lysate, 635/667 nm fluorescence (AID 1092); conditions: hLULL1 lysate binding, 635 nm fluorescence, higher = more signal;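 note: probe is lysate of COS7 cells overexpressing human LULL1; score merges per-feature 667 nm fluorescence with signal-to-noise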
Sequence of Torsin-1A-interacting protein 2 (Homo sapiens) (Q8NFQ8 whole entry, looked up): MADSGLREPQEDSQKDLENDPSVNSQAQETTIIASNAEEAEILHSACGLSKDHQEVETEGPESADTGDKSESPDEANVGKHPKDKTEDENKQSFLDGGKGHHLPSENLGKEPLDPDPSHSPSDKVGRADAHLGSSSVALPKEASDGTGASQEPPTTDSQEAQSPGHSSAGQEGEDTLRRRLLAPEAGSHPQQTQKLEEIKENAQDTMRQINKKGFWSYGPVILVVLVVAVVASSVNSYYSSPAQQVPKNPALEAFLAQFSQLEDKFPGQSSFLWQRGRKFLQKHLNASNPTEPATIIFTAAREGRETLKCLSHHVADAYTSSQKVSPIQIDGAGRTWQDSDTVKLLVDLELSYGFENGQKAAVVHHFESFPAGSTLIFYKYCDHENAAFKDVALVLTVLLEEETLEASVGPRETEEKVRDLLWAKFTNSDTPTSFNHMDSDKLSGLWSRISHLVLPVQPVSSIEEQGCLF

[6] = E. coli growth modulation, two-sided OD650, primary screen, E. coli filamentation project, strain DRC41, 24 h (AID 1093); conditions: OD650, 24 h, higher = more signal, called active from +8 up or from −8 down;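 note: MC1000 strain lacking acrAB efflux and sulA so SOS filamentation is blocked; test concentration not given here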
[7] = small-molecule microarray binders of probe aLefty2, primary screen, biochemical, biotinylated probe, 635/667 nm fluorescence (AID 1094); conditions: higher = more signal;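 note: score merges spot fluorescence near 667 nm with spot signal-to-noise ratio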
[8] = system: Noggin (protein binding on small-molecule microarray); experiment: Noggin binders on small-molecule microarray, primary screen, biochemical, 635/667 nm fluorescence (AID 1095); conditions: 635 nm fluorescence, higher = more signal;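 note: score merges 667 nm feature fluorescence with signal to noise over triplicate slides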
[9] = target: Neurogenic locus notch homolog protein 3 (Homo sapiens) (UniProt Q9UM47); experiment: NOTCH3 binders on small-molecule microarray, primary screen, biochemical, 635/667 nm fluorescence (AID 1096); conditions: NOTCH3 binding, 635 nm fluorescence, higher = more signal
Sequence of Neurogenic locus notch homolog protein 3 (Homo sapiens) (Q9UM47 whole entry, looked up): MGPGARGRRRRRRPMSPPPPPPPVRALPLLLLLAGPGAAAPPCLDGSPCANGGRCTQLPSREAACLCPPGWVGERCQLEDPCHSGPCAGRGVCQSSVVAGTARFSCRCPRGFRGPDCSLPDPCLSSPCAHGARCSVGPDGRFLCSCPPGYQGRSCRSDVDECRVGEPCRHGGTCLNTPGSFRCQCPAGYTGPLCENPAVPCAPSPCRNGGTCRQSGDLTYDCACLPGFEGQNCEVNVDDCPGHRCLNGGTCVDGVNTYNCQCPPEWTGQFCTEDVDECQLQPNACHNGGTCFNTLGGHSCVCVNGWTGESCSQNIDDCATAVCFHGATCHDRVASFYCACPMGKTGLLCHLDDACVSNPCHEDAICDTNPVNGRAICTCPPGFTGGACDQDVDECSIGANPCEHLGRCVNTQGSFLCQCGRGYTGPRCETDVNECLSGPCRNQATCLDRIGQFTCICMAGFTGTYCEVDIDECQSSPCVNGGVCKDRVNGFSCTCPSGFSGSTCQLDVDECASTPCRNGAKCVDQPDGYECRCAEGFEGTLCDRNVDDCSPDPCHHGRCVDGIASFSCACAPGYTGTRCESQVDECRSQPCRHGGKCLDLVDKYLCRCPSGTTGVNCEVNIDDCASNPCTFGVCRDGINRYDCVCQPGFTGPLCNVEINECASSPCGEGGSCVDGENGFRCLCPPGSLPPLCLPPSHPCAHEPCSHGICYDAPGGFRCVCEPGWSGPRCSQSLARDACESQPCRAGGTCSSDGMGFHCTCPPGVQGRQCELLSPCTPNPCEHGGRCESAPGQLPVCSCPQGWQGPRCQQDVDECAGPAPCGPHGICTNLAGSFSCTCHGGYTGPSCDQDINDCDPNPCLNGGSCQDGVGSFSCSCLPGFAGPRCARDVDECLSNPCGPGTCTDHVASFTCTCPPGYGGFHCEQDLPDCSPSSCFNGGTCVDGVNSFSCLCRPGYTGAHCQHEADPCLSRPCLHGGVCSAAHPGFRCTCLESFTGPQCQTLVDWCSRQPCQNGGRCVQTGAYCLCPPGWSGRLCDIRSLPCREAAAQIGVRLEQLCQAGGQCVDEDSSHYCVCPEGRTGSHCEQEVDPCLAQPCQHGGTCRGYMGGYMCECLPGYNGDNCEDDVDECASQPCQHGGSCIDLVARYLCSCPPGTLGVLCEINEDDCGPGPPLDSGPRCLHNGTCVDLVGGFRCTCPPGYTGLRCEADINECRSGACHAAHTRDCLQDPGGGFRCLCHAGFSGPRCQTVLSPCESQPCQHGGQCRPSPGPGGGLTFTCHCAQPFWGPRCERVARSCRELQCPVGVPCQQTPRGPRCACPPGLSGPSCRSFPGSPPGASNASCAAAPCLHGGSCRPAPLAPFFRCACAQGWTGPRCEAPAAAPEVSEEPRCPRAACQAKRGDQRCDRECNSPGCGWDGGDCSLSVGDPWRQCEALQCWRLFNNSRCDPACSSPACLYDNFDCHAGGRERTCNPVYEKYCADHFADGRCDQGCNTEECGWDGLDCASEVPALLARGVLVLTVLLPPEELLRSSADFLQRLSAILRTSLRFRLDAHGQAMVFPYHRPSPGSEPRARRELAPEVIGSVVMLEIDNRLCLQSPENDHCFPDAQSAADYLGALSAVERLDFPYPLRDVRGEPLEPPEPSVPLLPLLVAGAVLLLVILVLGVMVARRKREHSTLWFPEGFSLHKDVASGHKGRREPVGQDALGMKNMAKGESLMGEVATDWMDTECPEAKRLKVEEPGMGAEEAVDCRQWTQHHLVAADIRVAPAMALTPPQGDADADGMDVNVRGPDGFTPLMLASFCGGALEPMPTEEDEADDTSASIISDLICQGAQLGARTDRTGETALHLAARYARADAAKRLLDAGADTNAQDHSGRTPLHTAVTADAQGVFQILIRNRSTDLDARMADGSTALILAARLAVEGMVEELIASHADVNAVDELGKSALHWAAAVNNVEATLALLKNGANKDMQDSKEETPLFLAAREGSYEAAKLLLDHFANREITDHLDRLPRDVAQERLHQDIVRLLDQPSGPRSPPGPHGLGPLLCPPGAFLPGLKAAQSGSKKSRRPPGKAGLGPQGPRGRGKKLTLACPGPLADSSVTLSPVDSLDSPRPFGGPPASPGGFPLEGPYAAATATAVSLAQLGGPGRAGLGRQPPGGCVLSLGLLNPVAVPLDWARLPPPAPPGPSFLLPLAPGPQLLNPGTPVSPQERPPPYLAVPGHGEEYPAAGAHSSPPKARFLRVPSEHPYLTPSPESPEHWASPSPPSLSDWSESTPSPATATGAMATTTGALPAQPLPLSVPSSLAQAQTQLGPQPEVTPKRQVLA

[10] = small-molecule microarray binders of probe aEGFR, primary screen, biochemical, biotinylated probe, 635/667 nm fluorescence (AID 1097); conditions: higher = more signal;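 note: probe is a biotinylated anti-EGFR antibody binding compounds printed on slides; score combines fluorescence near 667 nm and signal to noise of each spot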
[11] = system: Plasmodium falciparum Sir2 (PF13_0152, Sir2A); experiment: pfSir2 binders on small-molecule microarrays, primary screen, biochemical, small-molecule microarray, 635 nm fluorescence (AID 1098); conditions: small-molecule microarray binding, fluorescence 635 nm; higher = more signal;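 note: score merges spot fluorescence intensity with its signal-to-noise ratio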
[12] = small-molecule microarray binders of probe aDKK1, primary screen, biochemical, biotinylated probe, 635/667 nm fluorescence (AID 1099); conditions: higher = more signal;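 note: score merges 667nm spot fluorescence with signal to noise across triplicate slides; reference of the scale not given here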
[13] = small-molecule microarray binders of probe aCHRDL2, primary screen, biochemical, biotinylated probe, 635/667 nm fluorescence (AID 1100); conditions: higher = more signal
[14] = splicing luciferase reporter signal modulators, primary screen, spliceosome inhibition project, cell-based, HEK293, splice +/- reporter (AID 1101); conditions: luminescence, 24 h, higher = more signal, called active from +8 up or from −8 down;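 note: HEK293 cells carrying a splicing-competent luciferase reporter gene; test concentration not given here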
[15] = target: Fibroblast growth factor 10 (Homo sapiens) (UniProt O15520); experiment: FGF10 binders on small-molecule microarrays, primary screen, biochemical, small-molecule microarray, 635 nm fluorescence (AID 1102); conditions: FGF10 binding, fluorescence 635 nm, higher = more signal
Sequence of Fibroblast growth factor 10 (Homo sapiens) (O15520 whole entry, looked up): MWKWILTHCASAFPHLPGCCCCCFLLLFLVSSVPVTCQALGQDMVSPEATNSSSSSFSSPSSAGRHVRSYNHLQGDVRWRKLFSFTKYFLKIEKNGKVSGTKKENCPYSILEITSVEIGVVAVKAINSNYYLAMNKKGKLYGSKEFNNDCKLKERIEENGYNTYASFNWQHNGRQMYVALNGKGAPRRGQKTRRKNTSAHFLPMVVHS

[16] = system: glycogen synthase kinase-3 (GSK3A per assay name; protocol says GSK3B); experiment: GSK3 binders on small-molecule microarrays, primary screen, biochemical, small-molecule microarray, 635 nm fluorescence, GSK3A (AID 1103); conditions: small-molecule microarray binding, fluorescence 635 nm; higher = more signal; note: the record names both GSK3A and GSK3B
[17] = target: Epidermal growth factor receptor (Homo sapiens) (UniProt P00533); experiment: EGFR binders on small-molecule microarrays, primary screen, biochemical, small-molecule microarray, 635 nm fluorescence (AID 1104); conditions: EGFR binding, higher = more signal;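 note: score merges 667 nm emission intensity with spot signal to noise over triplicate slides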
Sequence of Epidermal growth factor receptor (Homo sapiens) (P00533 whole entry, looked up): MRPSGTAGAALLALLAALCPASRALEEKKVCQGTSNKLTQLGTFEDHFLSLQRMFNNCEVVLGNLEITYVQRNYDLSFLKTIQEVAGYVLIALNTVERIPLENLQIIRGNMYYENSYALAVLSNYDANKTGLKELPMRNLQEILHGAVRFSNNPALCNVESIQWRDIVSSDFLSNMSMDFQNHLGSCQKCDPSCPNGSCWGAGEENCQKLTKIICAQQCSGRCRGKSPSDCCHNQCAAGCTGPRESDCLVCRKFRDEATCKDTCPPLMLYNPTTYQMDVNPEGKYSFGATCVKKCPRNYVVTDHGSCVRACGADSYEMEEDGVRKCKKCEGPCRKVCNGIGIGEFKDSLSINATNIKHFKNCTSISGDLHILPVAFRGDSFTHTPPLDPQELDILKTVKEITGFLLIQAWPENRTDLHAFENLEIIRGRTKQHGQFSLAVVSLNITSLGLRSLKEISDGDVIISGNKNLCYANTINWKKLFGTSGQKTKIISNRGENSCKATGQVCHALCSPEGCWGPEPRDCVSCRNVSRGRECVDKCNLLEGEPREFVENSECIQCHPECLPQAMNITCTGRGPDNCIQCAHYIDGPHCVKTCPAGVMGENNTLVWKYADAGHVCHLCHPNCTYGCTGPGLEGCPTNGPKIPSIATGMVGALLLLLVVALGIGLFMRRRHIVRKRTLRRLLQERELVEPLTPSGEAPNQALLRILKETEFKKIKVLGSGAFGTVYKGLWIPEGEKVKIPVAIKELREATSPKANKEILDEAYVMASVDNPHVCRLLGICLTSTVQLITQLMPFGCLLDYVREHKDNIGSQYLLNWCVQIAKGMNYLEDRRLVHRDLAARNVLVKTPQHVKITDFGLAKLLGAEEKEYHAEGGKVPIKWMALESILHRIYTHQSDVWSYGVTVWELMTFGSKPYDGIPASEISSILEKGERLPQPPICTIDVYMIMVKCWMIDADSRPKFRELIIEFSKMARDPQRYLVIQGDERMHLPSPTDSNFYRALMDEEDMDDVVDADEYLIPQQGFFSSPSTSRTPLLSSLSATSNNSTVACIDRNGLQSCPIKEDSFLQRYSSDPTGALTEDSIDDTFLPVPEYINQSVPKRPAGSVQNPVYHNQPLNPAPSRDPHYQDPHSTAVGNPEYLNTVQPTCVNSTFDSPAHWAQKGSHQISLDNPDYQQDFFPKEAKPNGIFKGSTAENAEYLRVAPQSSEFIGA

[18] = target: Follistatin-related protein 3 (Homo sapiens) (UniProt O95633); experiment: FSTL3 binders on small-molecule microarrays, primary screen, biochemical, small-molecule microarray, 635 nm fluorescence (AID 1105); conditions: FSTL3 binding, higher = more signal;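 note: score merges emission near 667 nm and signal to noise per printed spot across three slides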
Sequence of Follistatin-related protein 3 (Homo sapiens) (O95633 whole entry, looked up): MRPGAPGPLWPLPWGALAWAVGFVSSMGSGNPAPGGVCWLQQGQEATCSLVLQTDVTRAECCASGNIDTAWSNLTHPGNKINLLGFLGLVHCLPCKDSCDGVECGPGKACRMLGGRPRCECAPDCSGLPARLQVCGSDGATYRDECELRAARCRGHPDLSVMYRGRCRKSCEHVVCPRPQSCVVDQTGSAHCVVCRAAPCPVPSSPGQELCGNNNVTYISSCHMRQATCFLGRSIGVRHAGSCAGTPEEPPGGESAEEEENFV

[19] = target: Dickkopf-related protein 1 (Homo sapiens) (UniProt O94907); experiment: DKK1 binders on small-molecule microarrays, primary screen, biochemical, small-molecule microarray, 635 nm fluorescence scan (AID 1106); conditions: DKK1 binding, higher = more signal;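 note: score merges emission near 667 nm with signal to noise over three replicate slides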
Sequence of Dickkopf-related protein 1 (Homo sapiens) (O94907 whole entry, looked up): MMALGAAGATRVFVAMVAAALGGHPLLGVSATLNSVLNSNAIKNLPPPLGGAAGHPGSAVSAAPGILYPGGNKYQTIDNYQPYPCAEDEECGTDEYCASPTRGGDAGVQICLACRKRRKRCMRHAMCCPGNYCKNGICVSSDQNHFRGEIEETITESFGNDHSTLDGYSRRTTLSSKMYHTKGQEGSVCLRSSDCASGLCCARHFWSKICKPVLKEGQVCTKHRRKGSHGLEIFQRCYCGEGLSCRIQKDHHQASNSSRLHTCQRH

[20] = system: Inhibin beta A chain (activin A); experiment: INHBA (activin A) binders on microarrays, primary screen, biochemical, small-molecule microarray, 635 nm fluorescence scan (AID 1107); conditions: small-molecule microarray binding, higher = more signal;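 note: mouse activin A protein probed at 4.33 µg/mL on printed slides; score merges bound-protein fluorescence near 667 nm with spot signal-to-noise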

SMILES | composite z-score [1] | z-score [2] | z-score [3] | z-score [4] | composite z-score [5] | z-score [6] | composite z-score [7] | composite z-score [8] | composite z-score [9] | composite z-score [10] | composite z-score [11] | composite z-score [12] | composite z-score [13] | z-score [14] | composite z-score [15] | composite z-score [16] | composite z-score [17] | composite z-score [18] | composite z-score [19] | composite z-score [20]
COC(=O)[C@@]1(Cc2ccc(OC)cc2)[C@H]2c3cc(C(=O)N4CCCC4)n(Cc4cc(F)cc5c4OCOC5)c3C[C@H]2CN1C(=O)c1ccccc1 | -0.829 | -0.0795 (inactive) | -0.87 (inactive) | 0 (inactive) | 3.27 | -1.28 (inactive) | 0.499 | -0.307 | 0.77 | 0.241 | 0.782 | 0.9 | 0.984 | -2.73 (inactive) | 0.608 | 0.573 | 0.0471 | 0.326 | -0.451 | 0.795
CCOC(=O)C[C@H]1[C@H](OC(=O)c2ccccc2-c2ccccc2)[C@@H](NC(=O)c2ccc3ccccc3c2)c2cc(OCCCO)ccc2N1C(=O)c1ccc2ccccc2n1 | 0.389 | 0.47 (inactive) | 0.623 (inactive) | 0.136 (inactive) | 0.998 | -0.263 (inactive) | -0.102 | 0.526 | 0.818 | -0.111 | -0.0144 | -0.228 | -0.154 | 0.411 (inactive) | 0.533 | 0.119 | 0.289 | 0.521 | -0.0224 | 0.282
CC(C)(C)N1CC=CC23O[C@@H]4C=CCOC(=O)[C@@H]4[C@H]2C(=O)N(CCCCCO)[C@@H]3C1=O (stereo not given in full) | -0.396 | -0.256 (inactive) | -0.0499 (inactive) | -0.177 (inactive) | 0.735 | 0.385 (inactive) | -0.215 | -0.617 | -0.374 | -0.224 | 1.12 | -0.275 | 0.0408 | -0.018 (inactive) | -0.804 | -1.54 | -1.63 | -1.67 | -0.499 | -0.0694
COCC(=C=CC[C@@H](O)c1ccc(CO)o1)CCO | 0.737 | -3.24 (inactive) | -2.34 (inactive) | -2.27 (inactive) | -0.816 | 1.6 (inactive) | -0.256 | 1.33 | 0.735 | -0.0943 | 0.772 | -0.239 | -0.181 | -2.32 (inactive) | 1.26 | 0.0348 | 0.614 | 0.574 | 0.618 | 0.839
CCOC(=O)[C@H]1C[C@H]2O[C@@]23C[C@H]1C(=O)N1CCCC1[C@@H]3O[Si](C)(C)C(C)(C)C (stereo not given in full) | 0.105 | -0.938 (inactive) | -3.58 (inactive) | -1.12 (inactive) | -0.0341 | -0.788 (inactive) | 0.807 | 0.478 | -0.288 | -0.149 | -0.169 | -0.199 | -0.528 | 0.376 (inactive) | 0.476 | -0.445 | -0.694 | -0.198 | 0.0691 | 0.198
CC(C)N1C(=O)c2ccccc2[C@@H](C(=O)NCCCN(C)C)[C@@H]1c1ccc(CO)cc1 | -0.468 | -0.545 (inactive) | -0.672 (inactive) | -0.181 (inactive) | 1.3 | -1.04 (inactive) | 0.196 | -0.879 | -0.807 | -0.0435 | 1.31 | 0.744 | 1.01 | -0.472 (inactive) | 0.0328 | -0.367 | -0.568 | -0.85 | -1.25 | 0.557
COCCOC(=O)N1C(=O)[C@@]2(c3cc(C#CCNC(N)=O)ccc31)[C@H](c1ccc(OCCO)cc1)N1[C@H](c3ccccc3)[C@H](c3ccccc3)OC(=O)[C@H]1[C@@H]2C(=O)N1CCc2cc(OC)c(OC)cc2C1 | 0.993 | 1.46 (inactive) | 1.41 (inactive) | 4.56 (inactive) | 0.816 | 0.196 (inactive) | -0.0555 | 1.04 | 0.983 | -0.0007 | 0.719 | 0.208 | 0.676 | 0.911 (inactive) | 0.921 | 0.0059 | 0.803 | 1.17 | 0.455 | 0.959
CC(C)NC(=O)[C@@H]1c2ccccc2C(=O)N(Cc2ccccc2)[C@H]1c1ccc(CO)cc1 | 0.347 | -0.726 (inactive) | -0.471 (inactive) | -0.945 (inactive) | 2.36 | -0.106 (inactive) | 0.12 | -0.905 | -0.376 | 0.243 | 1.62 | 0.652 | 1.11 | 0.00875 (inactive) | 0.462 | 0.263 | -1.41 | -0.942 | -1.05 | -0.212
COC(=O)[C@@]1(Cc2ccccc2)[C@H]2c3cc(C(=O)N4CCCC4)n(Cc4ccc(C)o4)c3C[C@H]2CN1C(=O)c1ccccc1 | -0.179 | -0.619 (inactive) | 0.122 (inactive) | -0.564 (inactive) | 2.6 | -0.564 (inactive) | -0.0127 | 0.231 | 0.622 | 0.0226 | 1.21 | 0.526 | 1.13 | -2.62 (inactive) | -0.143 | 0.0411 | 0.36 | 0.276 | -0.578 | 1.23
N[C@@H](Cc1ccccc1)Cn1cc(-c2ccccc2)nn1 | 0.043 | -0.814 (inactive) | -2.18 (inactive) | 0.371 (inactive) | 0.196 | -3 (inactive) | 0.323 | -0.0062 | -0.0488 | -0.0549 | -0.334 | 0.552 | 0.932 | -1.38 (inactive) | -0.232 | -0.595 | 0.0157 | 0.0589 | -0.328 | 0.458
